40 compounds from PubChem BioAssay (Tox21) can be followed below.

Results filed as inconclusive are left out. Active and inactive are the calls of the source. Calls follow the shape of the dose curve; as a rule, active = well fitted cell-killing curve with a large enough effect in the repeat runs; inconclusive = weak or mixed curves, or effect the other way; inactive = flat fitted curve, though single readings scatter.
% is scaled to controls: 0 for no effect and ±100 for the full control effect.

The experiment can be described thus: qHTS assay to identify small molecule that activate the aryl hydrocarbon receptor (AhR) signaling pathway - cell viability counter screen (AID 743086).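 Also: HepG2 liver cells carrying the AhR DRE luciferase reporter; nearly all actives have a fitted effect of over 45% in size.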 The conditions noted are these: HepG2-AhR-luc viability, CellTiter-Fluor, 24 h; series mostly up to 70.3 µM; viability change, negative = cytotoxic: at the top concentration. The text has this: U.S. Tox21 Program National Center for Advancing Translational Sciences [NCATS] NIH Chemical Genomics Center [NCGC] U.S. Environmental Protection Agency [EPA] National Institutes of Environmental Health Sciences [NIEHS] National Toxicology Program [NTP] U.S. Food and Drug Administration [FDA] Tox21 Assay overview: The Aryl hydrocarbon Receptor (AhR), a member of the family of basic helix-loop-helix transcription factors, is crucial to adaptive responses to environmental changes. AhR mediates cellular responses to environmental pollutants such as aromatic hydrocarbons through induction of phase I and II enzymes but also interacts with other nuclear receptor signaling pathways A cell based HepG2-AhR-luc assay (HG2L7.5c1 cell line, developed by Dr. Michael S. Denison, University of California at Davis) was used to assess the activation of AhR. HepG2 (human hepatocellular carcinoma) cells were stably transfected with an Ah receptor-responsive firefly luciferase reporter gene plasmid containing 20 dioxin responsive elements and luciferase reporter gene. Increased luciferase activity can be used to identify the compounds that induce AhR activation. The cytotoxicity of the compounds screened against the HepG2-AhR-luc cell line was tested in parallel by measuring the cell viability using CellTiter-Fluor assay in the same wells.
Tox21 Assay Protocol Summary: 4000 cells in 5 uL/well were dispensed into white wall/solid bottom 1536-well plates using a Multidrop Combi (Thermo Fisher Scientific Inc., Waltham, MA) dispenser. After the assay plates were incubated at 37C for 5 h, 23 nL of compound or DMSO vehicle was transferred to the assay plates by a pintool station (Kalypsys, San Diego, CA). The plates were incubated at 37C for 24 hr. For cell viability measurement, 1 ul/well of CellTiter-Fluor reagent (Promega, Madison, WI) was added into the assay plates using a Flying Reagent Dispenser (FRD) (Aurora Discovery, CA),and then the assay plates were incubated at 37C for 30 min. The fluorescence intensity in the plates was measured using a ViewLux plate reader (PerkinElmer, Shelton, CT), followed by the addition of 4 uL of ONE-Glo Luciferase Assay reagent (Promega) using an FRD (Aurora Discovery). After the assay plates were incubated at room temperature for 30 min, luminescence intensity was measured using a ViewLux plate reader (Perkin Elmer).
In the case of `Cc1ccc(S(=O)(=O)NC(=O)NC2CCCCC2)cc1`, the “viability change, negative = cytotoxic” value is -10.9% (inactive).

`CCOC(=O)c1c(N)sc2c1CCN(Cc1ccccc1)C2`: the “viability change, negative = cytotoxic” value was 5.78% (inactive). For the compound `Cc1cccc(C)c1NC(=O)c1cc(S(N)(=O)=O)c(Cl)cc1O`, the “viability change, negative = cytotoxic” value was -8.6% (inactive). In the case of `O=S(=O)(Cl)c1c(Cl)cccc1Cl`, the “viability change, negative = cytotoxic” value was 0.152% (inactive). With `O=CNNC=O`, the “viability change, negative = cytotoxic” value was 9.73% [at 95 µM] (inactive). For the compound `Nc1ccc(NC(=O)c2ccc(N)cc2)cc1`, the “viability change, negative = cytotoxic” value was -7.34% (inactive). `COc1cc(S(=O)(=O)Nc2ccccc2)c(OC)cc1N`: the “viability change, negative = cytotoxic” value is 2.86% (inactive). The same measure, in the same setting: the value for `CCC(CO)(CO)CO` was 6.26% [at 95 µM] (inactive); that for `BrC(Br)C(Br)Br` was -3.53% (inactive). Regarding `Cc1ccc(Cl)cc1N`, the “viability change, negative = cytotoxic” value is 0.358% [at 95 µM] (inactive). In the case of `CC(=O)C(C)=O`, the “viability change, negative = cytotoxic” value was -4.66% [at 95 µM] (inactive). On to `CC(C)Cc1ccc(CC(=O)O)cc1`, for which the “viability change, negative = cytotoxic” value was 0.485% (inactive).

Consider `CCCCC[C@H](O)/C=C/[C@H]1[C@H](O)CC(=O)[C@@H]1C/C=C\CCCC(=O)O`, for which the “viability change, negative = cytotoxic” value is 6.7% (inactive). With `CCN(CC)CCNC(=O)c1cc(Cl)c(N)cc1OC`, the “viability change, negative = cytotoxic” value is -2.21% (inactive).

In the case of `CC(C)c1ccc(C(=O)N=C(N)N)cc1S(C)(=O)=O`, the “viability change, negative = cytotoxic” value is -0.616% (inactive). `CCCC(=O)OC(=O)CCC`: the “viability change, negative = cytotoxic” value was -1.19% [at 95 µM] (inactive). For the compound `COc1cc(NS(=O)(=O)c2ccc(N)cc2)nc(C)n1`, the “viability change, negative = cytotoxic” value is 14.4% (inactive). Consider `CCN(CC)CCOc1ccccc1C(=O)CCc1ccccc1`, for which the “viability change, negative = cytotoxic” value was -27.7% (inactive). Take `O=C(c1ccccc1)c1ccc(O)cc1`: the “viability change, negative = cytotoxic” value was 3.32% [at 95 µM] (inactive). Same read-out and setting: under `COc1ccc(C(=O)NCc2ccc(OCCN(C)C)cc2)cc1OC` stands -1.18% (inactive); under `CC(=O)OCCC(C)CC(C)(C)C` (stereo not given), -1.82% (inactive). Regarding `CCCCCC`, the “viability change, negative = cytotoxic” value was 1.54% (inactive).

As for `SCCc1cnccn1`, the “viability change, negative = cytotoxic” value is 7.06% (inactive). As for `CCCCC(CC)COS(=O)(=O)O` (stereo not given), the Potency entry was “inactive”.

With `CC(=O)OC(C)C[N+](C)(C)C` (stereo not given), the “viability change, negative = cytotoxic” value is -6.15% [at 32.5 µM] (inactive). With `CCNc1nc(N)nc(Cl)n1`, the “viability change, negative = cytotoxic” value is 15.6% (inactive). On the same count and under the same terms, under `CC(C)c1ccc(C#N)cc1` stands -1.15% (inactive); under `CC1=CC[C@@H]2C[C@H]1C2(C)C`, -16.2% [at 18.2 µM] (inactive).

On to `O=C1OC(=O)c2c(Br)c(Br)c(Br)c(Br)c21`, for which the “viability change, negative = cytotoxic” value is -11.1% (inactive). Still for that read-out and setting: under `Cc1ccc2c(c1)CCCN2` stands -1.79% (inactive). `CCCCCCC(O)CCOC(C)=O` (stereo not given): the “viability change, negative = cytotoxic” value is 12.8% [at 260 µM] (inactive).

Take `CC(=O)c1ccc[nH]1`: the “viability change, negative = cytotoxic” value was -1.31% (inactive). Consider `N[C@@H](Cc1cc(I)c(O)c(I)c1)C(=O)O`, for which the “viability change, negative = cytotoxic” value is -14.1% (inactive). In the case of `CC(=O)C(=O)CC(C)C`, the “viability change, negative = cytotoxic” value was 6.85% (inactive).

Regarding `O=c1[nH]c2cc(C(F)(F)F)c(N3CCOCC3)cc2n(CP(=O)(O)O)c1=O`, the “viability change, negative = cytotoxic” value is 14% (inactive). Consider `COc1ccc(CCN(C)CCCN2CCc3cc(OC)c(OC)cc3CC2=O)cc1OC`, for which the “viability change, negative = cytotoxic” value is -21.4% (inactive). Regarding `CC(C)(C)NCC(O)COc1cccc2c1C[C@H](O)[C@H](O)C2` (stereo not given in full), the “viability change, negative = cytotoxic” value was 16.9% [at 32.5 µM] (inactive). The same measure, in the same setting: under `CS(=O)(=O)c1ccc([C@@H](C[C@H]2CCC(=O)C2)C(=O)Nc2cnccn2)cc1Cl` stands 2.15% (inactive); under `CC(C)C(=O)OCCOc1ccccc1`, 10.1% (inactive); under `O=P(O)(O)Oc1ccccc1`, 13.3% (inactive).
